# Over roughly 25,000 sequences, “ln(normalized median fluorescence intensity)” has its median near 9.7; the highest 2% begin near 11. The list comes from a sample in which the highest values are over-represented; it also holds similar and randomly drawn sequences.
# Test system: PfAP2-HC AP2 domain (GST-tagged)
# Assay: gcPBM binding intensity (ln(normalized median fluorescence intensity)); higher = stronger DNA binding
# Outline: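 Each value is the highest Masliner-normalised natural-log median intensity across replicate spots of either orientation of a probe. The probes were primer-extended double-stranded 36-bp intergenic genomic sequences on an Agilent 4 × 180k array, alongside negative controls, exposed for 1 h to GST-tagged P. falciparum DNA-binding domains expressed in E. coli. Bound protein was picked up with Alexa488 anti-GST antibody and scanned at 488 nm.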
row,Sequence,gcPBM binding intensity (ln)
1,ATAAATACTAGGCACACACACATATAGATTTATATA [CACACA_site7064],10.8
2,TATATATATATATACACACACACACCCATATATATA [CACACA_site2538],10.4
3,CACATACATATATACACACACAAAATAATAAAATAA [CACACA_site2308],10.4
4,AAAATTGAACCTGACAAGGTATTTTATTATTTATTA [TGCATGCA_negctrl_site181],9.44
5,TATATATATATATACACACACACACCGATATATATA [CACACA_site8813],10.5
6,TTTTTAGAAAGACATGCATGTAATAAAAATAAATAA [TGCATGCA_site685],9.82
7,TATTTCGTAATTTAATAATATACAAGAAATATATAT [XGTACX_negctrl_site143],9.4
8,TGAAAATGGGAACCGTGTACAGGGCAGTTATAGGGG [XGTACX_site2950],9.87
9,TATTAATACGGACACACACACACACTAGATAAAATA [CACACA_site4295],10.8
10,AAAAAAAAAAAAAACATACACACAAATATATACATA [CACACA_site4010],10
11,TTTTTATTTGGTTGTGTACACATATATATATATATA [CACACA_site5844],9.84
12,TATATAAATATACATTGTACTCAACATTTTCATTAA [XGTACX_site3690],9.62
13,AAAAAAAAAAAAAAAACACACACATATATATAATAT [CACACA_site9038],10.3
14,AATAAATATAAATACACACCCATATATATATATATA [CACACA_site5436],9.67
15,TGTATGTTTATTTATCGTACATATATATATATATAT [XGTACX_site7315],10.1
16,TAAATTATAAATTGCACACATATTTTTATATTTATA [CACACA_site2976],9.77
17,CACAAACAAAAACACACACACACACCGACAAAAATG [CACACA_site5362],10.6
18,TAATAATAAAAATAAACACACATATATCTGTATTTA [CACACA_site5572],9.74
19,AACAGACAGAAACACACACACATATATATATATATA [CACACA_site3394],10.8

row,Sequence,gcPBM binding intensity (ln)
1,AGTATACACAGACACACACACACATATATATATATA [CACACA_site8510],10.9
2,ATATATATTTAAACTACACACGCATATCTTAGAAAT [CACACA_site8348],10.1
3,CATCATATAAATTCAAGTACAAGAAAAAGTAATATA [XGTACX_site2383],9.64
4,AGGTGATTAATATATACACACATACATATATATATA [CACACA_site8913],10
5,ATTCATTCATATGTTACACACACACGCCCACATAAA [CACACA_site7513],10.6
6,TAATAATACCCAAGCACACACACACCCATATATATA [CACACA_site4831],10.6
7,AAGCATTTTTTTTAAAGCCTGTTCATCATCCTTACC [CACACA_negctrl_site129],9.44
8,AATAAATTGAAACACACACACACATATATATATATA [CACACA_site848],11.2
9,CATATATACCTATATACACACATATAGATTTATATA [CACACA_site6451],9.78
10,AATATAAATAAAAACACACACACACCGATATATATA [CACACA_site5283],10.8
11,CTATTTCATGGACACACACACACAAACAAACATATA [CACACA_site4696],11.1
12,AAAAAAAAAAAATGTGCACACGCGTACAGACAAAAA [CACACA_site2005],10.3
13,AATAAAAAAAAAAAAAAAAAAAAAAAGACACTAAAA [CACACA_negctrl_site1075],9.53
14,CAAAATTAATAAGTCACACACACATATATAATATAT [CACACA_site798],11
15,TGAATAAATCAAAGCACACATACACCCACATATATA [CACACA_site286],10.2
16,AATAAAATAATAAAAGCACACAAGAATACACCCAAA [CACACA_site7919],10.6
17,AAAAAAAAAAAACATACACACACATATATATATATA [CACACA_site8452],10.7
18,AATATGTACAGACATACACACATATTTATATTTATA [CACACA_site6694],9.88
19,CACGCGAACATACATACACACACATATATATATATG [CACACA_site7951],10.1

row,Sequence,gcPBM binding intensity (ln)
1,ATAGTAAACGAAATAAAAAGATTAGCATAATATCCT [CACACA_negctrl_site1730],9.79
2,TATATATGTATCAAGTGTACAGTTTTAAAAAAAAAA [XGTACX_site6011],9.67
3,AAGGATCACGCACAAACACACATATTTATATTTATA [CACACA_site6405],9.95
4,TGTATGATAACTATAGTGCATTTGGTAATTTTTCCA,9.51
5,ATACTAAAGAAACACACACACATATATATATAGAAT [CACACA_site100],10.9
6,ACAATATGCAAAAAGTGTACACATTCATTTATATAA [XGTACX_site1061],10.1
7,ATAGTATACGGACACACACACACACCGATATATATA [CACACA_site5032],11.2
8,CAATATAAAAAACACACGCACACAAAAAAAAAAAAA [CACACA_site3521],10.3
9,AAAACAAATAGACACGCACACAAAAAAAAAAAAAAA [CACACA_site801],10.3
10,AATATTGTTCACAAGGTGCTTTTTATTCATACTAAT,9.8
11,AATGGCAAAATAGGCACACACACATATACAGATATA [CACACA_site4726],10.6
12,TATCAAAATTAGTATACACACAAAATTAATCAAATA [CACACA_site7117],9.86
13,ATCAAGCACGGACACACACACACACCCAGACCCCCA [CACACA_site4360],10.6
14,ATGTATATGATTAAATGTACGTAAACAAATTTGTAA [XGTACX_site8174],9.81
15,TAATTAAAATCATATACACACCCATATATATATATA [CACACA_site8524],10
16,ATATTAAAAAAATATAAACACACAAAAAAAAAATAT [CACACA_site8283],9.91
17,TGCATATACGCAAGCACACATATATATATATATATA [CACACA_site1069],9.6
18,TTGTTTTTTTTTTCTATAAGCATAAAAATGATATAA [XGTACX_negctrl_site356],9.27
19,TACACAAACAGACACACACACACACGCGCACAAAAA [CACACA_site7192],11
